From PubChem BioAssay (EPA / NIEHS)
Records with an inconclusive call do not appear. Active and inactive are the calls of the source. How the source made its calls, unless noted: active means hit-call score of the fitted dose curve at least 0.9, where 1 is the maximum; inactive means score below 0.9.

Legend:
[1] = ATG_CRE_CIS: Attagene CIS-FACTORIAL HepG2 Assay for human cAMP Responsive Element (CRE) binding protein 3 (AID 2282926); conditions: HepG2 CRE cis-reporter, Attagene multiplexed mRNA; actives raise or lower the signal
In short: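 Assay format: transient reporter transfection of HepG2, 24 h treatment, total RNA isolation with DNase I step. Reporter abundance read by fluorescence after PCR and capillary separation; DMSO-normalised gain or loss fitting.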

[2] = ATG_DR4_LXR_CIS: Attagene CIS-FACTORIAL HepG2 Assay for human Liver X Receptor (LXR), DR4 submotif (AID 2282929); conditions: HepG2 Attagene DR4 cis-reporter, mRNA transcription; actives raise or lower the signal
In short: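 The endpoint is DR4-element-driven reporter transcripts after 24 h chemical exposure of transfected HepG2 cells. These were measured via RT-PCR and capillary electrophoresis, and gain or loss of signal was fitted relative to DMSO controls.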

[3] = molecular target: Hypoxia-inducible factor 1-alpha (Homo sapiens) (UniProt Q16665); test: ATG_HIF1a_CIS: Attagene CIS-FACTORIAL HepG2 Assay for human Hypoxia Inducible Factor 1 (HIF1A) (AID 2282951); conditions: HepG2 Attagene cis-factorial HIF1a reporter transcription; actives raise or lower the signal
In short: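 Activity is fitted in both directions relative to DMSO. Reporter transcripts are read by RT-PCR, fluorescent primer extension and capillary electrophoresis after 24 h chemical treatment. The cells are HepG2 carrying transiently transfected cis-element-driven reporter units responding to endogenous factors.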

[4] = molecular target: Hepatocyte nuclear factor 6 (Homo sapiens) (UniProt Q9UBC0); test: ATG_HNF6_CIS: Attagene CIS-FACTORIAL HepG2 Assay for human Hepatocyte Nuclear Factor 6 (HNF6) (AID 2282952); conditions: HepG2 Attagene cis-factorial HNF6 reporter transcription; actives raise or lower the signal
In short: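 Using cis-element reporters in HepG2 liver cells, the assay tracks endogenous factor-driven transcription 24 h post-dosing. Signal comes from 6-FAM-labelled, HpaI-digested RT-PCR fragments, with gain or loss scored against DMSO.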

[5] = molecular target: Heat shock factor protein 1 (Homo sapiens) (UniProt Q00613); test: ATG_HSE_CIS: Attagene CIS-FACTORIAL HepG2 Assay for human Heat Shock Transcription Factor 1 (HSE) (AID 2282953); conditions: HepG2 HSE cis-reporter, Attagene RNA transcription; actives raise or lower the signal
In short: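 Endogenous transcription factor activity in transiently transfected HepG2, read as reporter mRNA by RT-PCR with fluorescent capillary electrophoresis after 24 h. Gain or loss of signal fitted versus DMSO baseline.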

[6] = ATG_TCF_b_cat_CIS: Attagene CIS-FACTORIAL HepG2 Assay for human T-Cell-Factor with beta-catenin (TCF/b-cat) (AID 2282965); conditions: HepG2 TCF/beta-catenin cis-reporter transcription, actives raise or lower the signal
In short: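 HepG2 cells transiently transfected with multiple cis-promoter-regulated reporter transcription units, so endogenous transcription factor activity is measured. Reporter mRNA read 24 hours after dosing by RT-PCR, fluorescent labelling and capillary electrophoresis; bidirectional fitting against DMSO.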

[7] = ATG_TGFb_CIS: Attagene CIS-FACTORIAL HepG2 Assay for human Transforming Growth Factor (TGF) (AID 2282967); conditions: HepG2 Attagene CIS TGFb reporter, mRNA transcription; actives raise or lower the signal
In short: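 Endogenous TGFB1-linked transcription factor activity read as reporter mRNA via RT-PCR and capillary electrophoresis, 24 h after dosing transiently transfected HepG2 cells. Gain or loss of signal fitted relative to DMSO.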

[8] = molecular target: Transcriptional activator Myb (Homo sapiens) (UniProt P10242); test: ATG_Myb_CIS: Attagene CIS-FACTORIAL HepG2 Assay for human Myeloblastosis (Myb) Proto-Oncogene Transcription Factor (AID 2282986); conditions: HepG2 Attagene CIS-FACTORIAL Myb reporter transcription; actives raise or lower the signal
In short: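 Reporter mRNA is quantified by RT-PCR and capillary electrophoresis 24 h after dosing HepG2 cells transfected with cis-regulated reporter units, which track endogenous transcription factor activity. Gain and loss of signal are fitted versus DMSO baseline.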

[9] = molecular target: Nuclear respiratory factor 1 (Homo sapiens) (UniProt Q16656); test: ATG_NRF1_CIS: Attagene CIS-FACTORIAL HepG2 Assay for human Nuclear Respiratory Factor 1 (NRF1) Orphan Gene (AID 2282987); conditions: HepG2 NRF1 cis-element reporter, Attagene multiplex; actives raise or lower the signal
In short: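 Endogenous NRF1-driven reporter transcription in transfected HepG2 cells after 24 h treatment. Readout: RT-PCR products, 6-FAM labelled and resolved by capillary electrophoresis; changes fitted both directions relative to DMSO.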

[10] = ATG_NFI_CIS: Attagene CIS-FACTORIAL HepG2 Assay for human Nuclear Factor I (NFI) (AID 2282989); conditions: HepG2 cis-regulatory reporter, NFI response element transcription; actives raise or lower the signal
In short: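 Reporter transcripts were measured by RT-PCR with fluorescent primer extension and capillary electrophoresis 24 h post-treatment. HepG2 cells carried transiently transfected cis-regulated reporter constructs reporting endogenous factor activity; gain or loss fitted against DMSO baseline.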

[11] = molecular target: Myc proto-oncogene protein (Homo sapiens) (UniProt P01106); test: ATG_Myc_CIS: Attagene CIS-FACTORIAL HepG2 Assay for human Myelocytomatosis (Myc) Proto-Oncogene Transcription Factor (AID 2282990); conditions: HepG2, Attagene cis-reporter transcription factor activity; actives raise or lower the signal
In short: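 HepG2 cells transiently transfected with multiple cis-promoter-driven reporter transcription units, so endogenous TF activity is read. After 24 h compound exposure, reporter mRNA was quantified by RT-PCR, 6-FAM labelling, HpaI digestion and capillary electrophoresis; bidirectional fit versus DMSO.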

[12] = ATG_NRF2_ARE_CIS: Attagene CIS-FACTORIAL HepG2 Assay for human Nuclear Factor Erythroid 2 Related Factor 2 (NFR2) response to Antioxidant Response Elements (ARE) (AID 2282992); conditions: HepG2 Attagene ARE/NRF2 reporter, transcription factor activity; actives raise or lower the signal;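 on AC50: reporter mRNA level measured by RT-PCR and capillary electrophoresis fluorescence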
In short: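 Endogenous transcription factor activity in human liver HepG2 cells is tracked via a cis-element-driven reporter within a multiplexed set. mRNA induction is read by RT-PCR and capillary electrophoresis after 24 h, with DMSO as baseline.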

[13] = ATG_Oct_MLP_CIS: Attagene CIS-FACTORIAL HepG2 Assay for human Octamer-Binding Transcription Factor (Oct) (AID 2282993); conditions: HepG2 Attagene cis-factorial Oct reporter, mRNA; actives raise or lower the signal
In short: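 Readout is reporter transcript level from RT-PCR with fluorescent primer extension and capillary electrophoresis, fitted in both directions against DMSO. Transfected HepG2 reporter units report endogenous factor activity after 24 h dosing.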

[14] = molecular target: Cellular tumor antigen p53 (Homo sapiens) (UniProt P04637); test: ATG_p53_CIS: Attagene CIS-FACTORIAL HepG2 Assay for human p53 Transcription Factor (AID 2282994); conditions: HepG2 p53 cis-element reporter, Attagene mRNA; actives raise or lower the signal
In short: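 Steps: transfect HepG2 with multiplexed cis reporter constructs; dose chemicals 24 h; extract RNA, reverse-transcribe, PCR-amplify reporter sequences; FAM-label, HpaI-digest, resolve fragments by CE. Activity fitted both directions relative to DMSO.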

[15] = molecular target: Nuclear receptor subfamily 1 group I member 2 (Homo sapiens) (UniProt O75469); test: ATG_PXR_TRANS: Attagene TRANS-FACTORIAL HepG2 Assay for human Pregnane X Receptor (PXR) (AID 2283008; active means hit-call score of the fitted dose curve at least 0.9, where 1 is the maximum)
In short: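 HepG2 transfected (FuGene 6) with GAL4-UAS reporter units + PXR-Gal4 chimera; dosed 24 h. Total RNA → oligo(dT) RT → PCR → 6-FAM primer extension → HpaI cut → CE. Gain-of-signal vs DMSO.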

[16] = ATG_XTT_Cytotoxicity: Cytotoxicity Assessment in the Attagene TRANS-FACTORIAL HepG2 Assay (AID 2283584; active means hit-call score of the fitted dose curve at least 0.9, where 1 is the maximum)
In short: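 Cells: human HepG2, transiently transfected with MRTU reporter constructs. Exposure 24 h. Readout: XTT, cell number. Baseline/neg ctrl DMSO; loss-of-signal scored.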

[17] = molecular target: Transcription factor E2F1 (Homo sapiens) (UniProt Q01094); test: ATG_E2F_CIS: Attagene CIS-FACTORIAL HepG2 Assay for human E2F Transcription Factor 1 (AID 2282935); conditions: HepG2 Attagene cis-reporter, E2F reporter RNA transcripts; actives raise or lower the signal
In short: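 First, HepG2 cells were transfected with reporter transcription units. Next, they were dosed for 24 h. Then RNA was isolated, converted to cDNA, PCR-amplified, FAM-labeled, HpaI-digested and analyzed by capillary electrophoresis.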

[18] = ATG_GLI_CIS: Attagene CIS-FACTORIAL HepG2 Assay for human Zinc Finger Protein GLI1 (AID 2282945); conditions: HepG2, Attagene cis-factorial reporter mRNA, GLI element; actives raise or lower the signal
In short: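 HepG2 cells transiently transfected with cis-promoter multiplexed reporter units report endogenous transcription factor activity. After 24 h chemical exposure, reporter mRNA was quantified by RT-PCR, 6-FAM labelling, HpaI digestion and capillary electrophoresis, with bidirectional fitting against DMSO.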

[19] = ATG_GRE_CIS: Attagene CIS-FACTORIAL HepG2 Assay for human Glucocorticoid Response Elements (GRE) (AID 2282947); conditions: HepG2 GRE cis-reporter, Attagene multiplex mRNA; actives raise or lower the signal
In short: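 Cells (HepG2) bearing transfected cis-promoter reporter transcription units were treated with chemical for 24 hours. Reporter mRNA was measured via RT-PCR with capillary electrophoresis, and activity was fitted in both directions relative to DMSO.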

[20] = ATG_TA_CIS: Attagene CIS-FACTORIAL HepG2 Assay for human TA Basal Promoter (AID 2282964); conditions: HepG2 Attagene CIS-factorial TA basal promoter reporter; actives raise or lower the signal
In short: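 Background-control readout: TA basal promoter reporter mRNA, fitted in both directions relative to DMSO. Measured by RT-PCR and capillary electrophoresis 24 hours after treating HepG2 human liver cells transiently carrying multiplexed cis-regulated reporter constructs.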

Chain of Heat shock factor protein 1 (Homo sapiens) (Q00613 whole entry, looked up): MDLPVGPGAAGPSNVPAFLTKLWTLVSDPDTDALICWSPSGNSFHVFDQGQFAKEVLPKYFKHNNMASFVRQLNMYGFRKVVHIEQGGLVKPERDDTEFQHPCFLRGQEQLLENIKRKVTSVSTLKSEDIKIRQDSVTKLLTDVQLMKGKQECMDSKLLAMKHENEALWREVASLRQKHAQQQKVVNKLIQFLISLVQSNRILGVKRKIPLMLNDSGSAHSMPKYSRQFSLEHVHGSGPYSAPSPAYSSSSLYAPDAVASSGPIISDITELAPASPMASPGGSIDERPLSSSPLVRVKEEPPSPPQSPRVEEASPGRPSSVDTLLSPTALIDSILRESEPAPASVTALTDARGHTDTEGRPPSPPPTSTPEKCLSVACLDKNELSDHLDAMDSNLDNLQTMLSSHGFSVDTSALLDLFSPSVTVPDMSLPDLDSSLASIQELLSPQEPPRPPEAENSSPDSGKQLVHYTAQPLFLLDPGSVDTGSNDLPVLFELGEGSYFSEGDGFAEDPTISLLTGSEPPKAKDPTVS
Chain of Cellular tumor antigen p53 (Homo sapiens) (P04637 whole entry, looked up, the tested form may be a part): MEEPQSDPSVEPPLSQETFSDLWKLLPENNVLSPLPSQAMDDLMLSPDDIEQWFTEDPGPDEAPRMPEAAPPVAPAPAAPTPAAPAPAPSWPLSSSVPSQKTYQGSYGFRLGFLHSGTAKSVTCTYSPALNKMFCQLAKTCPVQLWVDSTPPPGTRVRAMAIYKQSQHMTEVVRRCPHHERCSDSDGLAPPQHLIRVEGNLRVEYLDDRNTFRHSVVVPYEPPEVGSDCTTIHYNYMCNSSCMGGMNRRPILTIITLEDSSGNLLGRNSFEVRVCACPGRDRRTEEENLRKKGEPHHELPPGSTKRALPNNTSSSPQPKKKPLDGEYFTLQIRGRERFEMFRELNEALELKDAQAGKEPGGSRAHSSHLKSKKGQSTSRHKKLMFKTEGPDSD
Chain of Transcriptional activator Myb (Homo sapiens) (P10242 whole entry, looked up): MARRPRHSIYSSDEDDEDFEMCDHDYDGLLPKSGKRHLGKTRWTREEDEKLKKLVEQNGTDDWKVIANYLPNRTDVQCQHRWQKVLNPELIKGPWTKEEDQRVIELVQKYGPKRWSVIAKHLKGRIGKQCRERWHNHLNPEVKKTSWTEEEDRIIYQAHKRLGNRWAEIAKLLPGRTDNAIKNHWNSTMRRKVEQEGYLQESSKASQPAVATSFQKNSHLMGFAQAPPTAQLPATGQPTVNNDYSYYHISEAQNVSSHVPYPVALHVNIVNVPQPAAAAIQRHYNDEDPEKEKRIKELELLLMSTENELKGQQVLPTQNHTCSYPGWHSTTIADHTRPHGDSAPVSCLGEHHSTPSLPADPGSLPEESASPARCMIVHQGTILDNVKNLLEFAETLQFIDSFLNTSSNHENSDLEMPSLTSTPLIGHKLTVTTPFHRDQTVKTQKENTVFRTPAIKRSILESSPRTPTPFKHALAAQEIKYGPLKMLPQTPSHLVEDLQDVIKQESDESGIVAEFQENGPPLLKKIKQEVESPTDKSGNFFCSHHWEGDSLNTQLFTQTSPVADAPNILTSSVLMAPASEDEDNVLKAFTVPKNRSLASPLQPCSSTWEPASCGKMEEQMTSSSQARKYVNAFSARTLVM
Chain of Transcription factor E2F1 (Homo sapiens) (Q01094 whole entry, looked up): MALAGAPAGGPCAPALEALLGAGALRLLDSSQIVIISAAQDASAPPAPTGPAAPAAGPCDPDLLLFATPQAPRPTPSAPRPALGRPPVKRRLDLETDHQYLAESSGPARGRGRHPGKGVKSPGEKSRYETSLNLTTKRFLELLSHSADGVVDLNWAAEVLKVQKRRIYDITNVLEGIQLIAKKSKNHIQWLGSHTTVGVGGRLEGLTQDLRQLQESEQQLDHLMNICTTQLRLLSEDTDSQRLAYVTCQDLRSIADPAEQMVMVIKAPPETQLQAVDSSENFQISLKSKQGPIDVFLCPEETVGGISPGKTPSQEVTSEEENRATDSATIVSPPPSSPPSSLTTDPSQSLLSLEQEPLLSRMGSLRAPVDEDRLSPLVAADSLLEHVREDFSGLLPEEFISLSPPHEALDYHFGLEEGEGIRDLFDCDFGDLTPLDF
Chain of Hepatocyte nuclear factor 6 (Homo sapiens) (Q9UBC0 whole entry, looked up, the tested form may be a part): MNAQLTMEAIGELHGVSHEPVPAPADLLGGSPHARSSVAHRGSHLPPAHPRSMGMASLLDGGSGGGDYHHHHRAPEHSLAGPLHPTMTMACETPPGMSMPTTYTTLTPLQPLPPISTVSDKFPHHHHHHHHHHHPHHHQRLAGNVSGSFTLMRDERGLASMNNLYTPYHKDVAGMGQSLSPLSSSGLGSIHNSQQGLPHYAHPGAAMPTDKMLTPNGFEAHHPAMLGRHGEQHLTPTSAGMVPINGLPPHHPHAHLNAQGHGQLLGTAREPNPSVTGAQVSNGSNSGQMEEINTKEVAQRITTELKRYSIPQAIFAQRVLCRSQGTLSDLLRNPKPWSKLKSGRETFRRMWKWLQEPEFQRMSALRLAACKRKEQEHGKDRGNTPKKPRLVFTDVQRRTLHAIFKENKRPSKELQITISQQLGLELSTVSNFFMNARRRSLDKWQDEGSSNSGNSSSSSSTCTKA
Chain of Myc proto-oncogene protein (Homo sapiens) (P01106 whole entry, looked up): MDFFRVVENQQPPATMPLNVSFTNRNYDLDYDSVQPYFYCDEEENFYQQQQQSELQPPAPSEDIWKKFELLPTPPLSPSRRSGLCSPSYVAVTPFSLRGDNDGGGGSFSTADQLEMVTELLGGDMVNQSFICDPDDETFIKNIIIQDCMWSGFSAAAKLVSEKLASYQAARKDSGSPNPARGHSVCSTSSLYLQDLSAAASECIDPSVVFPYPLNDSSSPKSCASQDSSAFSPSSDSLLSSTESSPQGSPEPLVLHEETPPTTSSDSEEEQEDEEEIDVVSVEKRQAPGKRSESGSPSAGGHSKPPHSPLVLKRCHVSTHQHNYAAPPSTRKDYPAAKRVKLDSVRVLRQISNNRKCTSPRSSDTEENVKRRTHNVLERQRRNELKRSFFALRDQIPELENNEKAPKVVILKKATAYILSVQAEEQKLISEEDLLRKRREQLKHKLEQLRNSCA
Chain of Nuclear receptor subfamily 1 group I member 2 (Homo sapiens) (O75469 whole entry, looked up, the tested form may be a part): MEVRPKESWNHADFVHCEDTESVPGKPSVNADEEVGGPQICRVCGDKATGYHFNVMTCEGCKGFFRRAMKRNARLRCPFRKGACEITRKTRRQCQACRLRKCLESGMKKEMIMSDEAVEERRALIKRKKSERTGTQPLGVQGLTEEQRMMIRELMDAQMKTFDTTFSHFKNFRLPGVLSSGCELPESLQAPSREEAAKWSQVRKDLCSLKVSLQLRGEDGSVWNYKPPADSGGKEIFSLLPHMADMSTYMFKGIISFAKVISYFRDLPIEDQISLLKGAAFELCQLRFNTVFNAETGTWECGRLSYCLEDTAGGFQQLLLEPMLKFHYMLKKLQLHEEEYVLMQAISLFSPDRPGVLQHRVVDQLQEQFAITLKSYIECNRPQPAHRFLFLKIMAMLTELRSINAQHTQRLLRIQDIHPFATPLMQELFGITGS
Chain of Hypoxia-inducible factor 1-alpha (Homo sapiens) (Q16665 whole entry, looked up): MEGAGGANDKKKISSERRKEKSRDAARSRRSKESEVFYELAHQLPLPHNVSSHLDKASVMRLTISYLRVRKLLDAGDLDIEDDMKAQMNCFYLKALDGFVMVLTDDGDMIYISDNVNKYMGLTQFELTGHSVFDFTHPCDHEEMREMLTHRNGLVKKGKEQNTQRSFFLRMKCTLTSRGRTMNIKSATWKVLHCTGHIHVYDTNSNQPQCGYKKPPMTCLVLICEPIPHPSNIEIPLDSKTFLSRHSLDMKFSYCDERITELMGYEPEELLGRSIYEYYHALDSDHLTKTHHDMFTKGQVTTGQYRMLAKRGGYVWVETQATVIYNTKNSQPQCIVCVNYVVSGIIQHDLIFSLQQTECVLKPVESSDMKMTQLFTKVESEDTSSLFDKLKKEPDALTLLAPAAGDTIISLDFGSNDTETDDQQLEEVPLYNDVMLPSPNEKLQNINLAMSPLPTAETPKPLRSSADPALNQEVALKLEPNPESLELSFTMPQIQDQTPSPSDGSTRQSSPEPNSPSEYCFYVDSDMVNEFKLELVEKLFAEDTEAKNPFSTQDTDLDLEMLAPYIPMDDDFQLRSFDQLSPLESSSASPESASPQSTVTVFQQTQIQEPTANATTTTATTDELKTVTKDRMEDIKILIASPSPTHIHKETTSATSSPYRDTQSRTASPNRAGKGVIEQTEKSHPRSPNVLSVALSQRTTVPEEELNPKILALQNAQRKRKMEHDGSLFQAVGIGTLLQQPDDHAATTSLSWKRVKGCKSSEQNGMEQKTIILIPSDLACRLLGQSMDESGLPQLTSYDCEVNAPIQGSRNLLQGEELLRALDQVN
Chain of Nuclear respiratory factor 1 (Homo sapiens) (Q16656 whole entry, looked up): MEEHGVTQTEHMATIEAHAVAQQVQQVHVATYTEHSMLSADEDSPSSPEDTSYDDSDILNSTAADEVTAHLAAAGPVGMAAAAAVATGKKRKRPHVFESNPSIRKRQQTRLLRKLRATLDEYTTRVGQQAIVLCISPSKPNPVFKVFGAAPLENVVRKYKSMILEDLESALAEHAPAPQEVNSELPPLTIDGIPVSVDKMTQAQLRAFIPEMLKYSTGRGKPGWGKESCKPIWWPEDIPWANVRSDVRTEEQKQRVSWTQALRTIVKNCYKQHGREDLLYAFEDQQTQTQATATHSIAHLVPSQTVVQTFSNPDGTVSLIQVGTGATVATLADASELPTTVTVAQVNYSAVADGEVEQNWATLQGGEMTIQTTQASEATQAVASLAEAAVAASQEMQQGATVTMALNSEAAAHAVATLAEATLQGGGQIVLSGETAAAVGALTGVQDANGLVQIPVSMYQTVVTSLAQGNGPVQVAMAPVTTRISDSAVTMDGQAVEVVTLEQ

## OCCN(CCO)c1cccc(Cl)c1
[1]
  outcome: inactive
[2]
  outcome: inactive
[3]
  outcome: inactive
[4]
  outcome: inactive
[5]
  outcome: inactive
[6]
  outcome: inactive
[7]
  outcome: inactive
[8]
  outcome: inactive
[9]
  outcome: inactive
[10]
  outcome: inactive
[11]
  outcome: inactive
[12]
  AC50: 175 µM (active)
[13]
  outcome: inactive
[14]
  outcome: inactive
[15]
  outcome: inactive
[16]
  outcome: inactive

## Brc1ccc(Oc2ccc(Br)cc2)cc1
[2]
  outcome: inactive
[17]
  outcome: inactive
[18]
  outcome: inactive
[19]
  outcome: inactive
[3]
  outcome: inactive
[4]
  outcome: inactive
[5]
  outcome: inactive
[20]
  outcome: inactive
[6]
  outcome: inactive
[7]
  AC50: 100 µM (active)
[8]
  outcome: inactive
[9]
  outcome: inactive
[10]
  outcome: inactive
[11]
  outcome: inactive
[12]
  AC50: 66.4 µM (active)
[13]
  outcome: inactive
[14]
  outcome: inactive
[15]
  AC50: 7.35 µM (active)

## CC(C)CC(=O)CC(C)CC(C)C (stereo not drawn)
[2]
  outcome: inactive
[17]
  outcome: inactive
[19]
  outcome: inactive
[3]
  outcome: inactive
[4]
  outcome: inactive
[5]
  outcome: inactive
[20]
  outcome: inactive
[6]
  outcome: inactive
[8]
  outcome: inactive
[9]
  outcome: inactive
[10]
  outcome: inactive
[12]
  AC50: 116 µM (active)
[13]
  outcome: inactive
[14]
  outcome: inactive
[15]
  outcome: inactive

## COC(=O)CCSCCC(=O)OC
[2]
  outcome: inactive
[17]
  outcome: inactive
[18]
  outcome: inactive
[19]
  outcome: inactive
[3]
  outcome: inactive
[4]
  outcome: inactive
[5]
  outcome: inactive
[20]
  outcome: inactive
[6]
  outcome: inactive
[8]
  outcome: inactive
[9]
  outcome: inactive
[10]
  outcome: inactive
[11]
  outcome: inactive
[12]
  outcome: inactive
[13]
  outcome: inactive
[15]
  outcome: inactive
[16]
  outcome: inactive

## Oc1ccc(Oc2ccccc2)cc1
[1]
  outcome: inactive
[17]
  outcome: inactive
[18]
  outcome: inactive
[3]
  outcome: inactive
[4]
  outcome: inactive
[5]
  outcome: inactive
[20]
  outcome: inactive
[6]
  outcome: inactive
[7]
  outcome: inactive
[8]
  outcome: inactive
[9]
  outcome: inactive
[10]
  outcome: inactive
[12]
  outcome: inactive
[13]
  outcome: inactive
[14]
  outcome: inactive
[15]
  outcome: inactive

## CCO[Si](CCCN)(OCC)OCC
[1]
  outcome: inactive
[2]
  outcome: inactive
[18]
  outcome: inactive
[19]
  outcome: inactive
[3]
  outcome: inactive
[4]
  outcome: inactive
[5]
  outcome: inactive
[20]
  outcome: inactive
[7]
  outcome: inactive
[8]
  outcome: inactive
[9]
  outcome: inactive
[10]
  outcome: inactive
[12]
  outcome: inactive
[13]
  outcome: inactive
[14]
  outcome: inactive

## CCCCCCCC#N
[2]
  outcome: inactive
[17]
  outcome: inactive
[18]
  outcome: inactive
[19]
  outcome: inactive
[3]
  outcome: inactive
[4]
  outcome: inactive
[5]
  outcome: inactive
[20]
  outcome: inactive
[7]
  outcome: inactive
[8]
  outcome: inactive
[9]
  outcome: inactive
[10]
  outcome: inactive
[12]
  outcome: inactive
[13]
  outcome: inactive
[15]
  outcome: inactive
[16]
  outcome: inactive
